Screening results: PubChem, National Center for Advancing Translational Sciences (NCATS)
JMJD2A Tudor inh: inhibitors of human JMJD2A Tudor domain; AlphaScreen JMJD2A-Tudor / H3K4me3 peptide binding; Potency, µM (top dose mostly 114 µM), for the others: at the top dose activity change, negative = inhibition, usual class: inhibitors; 4.4% of 390,000 active; AID 504339; also: % is scaled to controls: 0 for no effect and ±100 for the full control effect; nearly all actives have a fitted effect of over 50% in size
HP1b chromo inh: HP1-beta chromodomain-methylated histone interaction inhibition. 0.56% of 390,000 active. AlphaScreen HP1-beta / biotin-H3K9me3 peptide binding. AID 540317. Potency, µM (doses to about 114 µM), for the others: at the highest dose activity change, negative = inhibition, usual class: inhibitors. P83916; also: nearly all actives have a fitted effect of over 70% in size
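Compound inhibition of the preformed complex between 50 nM HP1-beta and 50 nM biotinylated H3K9me3 peptide was read by AlphaScreen. Buffer was PBS pH 7.4 with 0.01% Tween-20. Incubations ran 30 min at room temperature, with 10 ug/mL donor/acceptor beads.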
BAZ2B inh: inhibitors of human BAZ2B bromodomain; Q9UIF8; AlphaScreen BAZ2B-H3K14Ac peptide displacement; Potency, µM (titrated, usually from 114 µM), for inactives: at the top dose activity change, negative = inhibition, usual class: inhibitors; 4.4% of 360,000 active; AID 504333; also: % is scaled to controls: 0 for no effect and ±100 for the full control effect; nearly all actives have a fitted effect of over 60% in size
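Complex of BAZ2B and biotin-H3K14Ac (50 nM apiece) forms over 30 min at RT, then faces library compounds up to 110 uM for another 30 min; AlphaScreen beads added, 20 min dark incubation, luminescence read.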
Sfp PPTase inh: blocks B. subtilis Sfp PPTase activity | Q9F4F7 | Biochemical Sfp PPTase activity, qHTS | Potency, µM, inactives show largest response in the series, negative = inhibition, hits mostly inhibitors | 3.5% of 310,000 active | AID 1490;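 also: the enzyme is Sfp with the accession as filed and its product quenches rhodamine fluorescence; 0% = enzyme reaction without inhibitor and -100% = no enzyme wells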
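Sfp 15 nM + cpd, 15 min RT; start w/ rhodamine-CoA 5 uM, BHQ-2-YbbR 12.5 uM (final); 50 mM Hepes pH 7.6, 10 mM MgCl2, 0.01% NP-40, 0.01% BSA; read 525/598 nm at 0 and 30 min.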
TDP1 inh: TDP1 (human) enzyme inhibition; recombinant TDP1, AlphaScreen DNA substrate cleavage; Potency, µM (titrated, usually from 130 µM), for inactives: top-dose activity change, negative = inhibition, hits mostly inhibitors; 0.28% of 350,000 active; also: % is scaled to controls: 0 for no effect and ±100 for the full control effect; nearly all actives have a fitted effect of over 40% in size
Target sequence (Q9NUW8 whole entry, looked up): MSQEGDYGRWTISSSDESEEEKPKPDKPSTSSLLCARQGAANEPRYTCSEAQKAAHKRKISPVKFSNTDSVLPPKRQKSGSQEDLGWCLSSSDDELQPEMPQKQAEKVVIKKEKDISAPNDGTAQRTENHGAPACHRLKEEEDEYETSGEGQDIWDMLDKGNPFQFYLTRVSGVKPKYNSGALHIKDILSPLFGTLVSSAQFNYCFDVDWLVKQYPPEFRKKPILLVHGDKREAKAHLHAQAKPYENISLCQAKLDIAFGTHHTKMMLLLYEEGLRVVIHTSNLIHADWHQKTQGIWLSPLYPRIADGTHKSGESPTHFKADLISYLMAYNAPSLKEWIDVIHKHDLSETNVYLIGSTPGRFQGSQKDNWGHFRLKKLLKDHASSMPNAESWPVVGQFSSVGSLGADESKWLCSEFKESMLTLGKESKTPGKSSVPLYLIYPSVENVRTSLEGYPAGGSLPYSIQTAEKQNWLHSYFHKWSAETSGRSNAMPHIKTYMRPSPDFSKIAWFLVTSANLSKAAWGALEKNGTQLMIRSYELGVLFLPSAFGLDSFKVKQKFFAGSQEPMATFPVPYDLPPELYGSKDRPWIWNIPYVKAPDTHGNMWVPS
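Compounds were preincubated with Tdp1 (1 nM final) for 15 min at room temperature before substrate (15 nM final) started a 5 min reaction; beads (10 ug/ml final) were then added for 10 min before AlphaScreen detection.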
G9a block: blocks human histone lysine methyltransferase G9a; 8.8% of 350,000 active; Q96KQ7; Potency, µM (doses to about 102 µM), without a hit: at the top dose activity, negative = inhibition, actives largely listed as inhibitors; AID 504332; G9a H3K9 monomethylation, AlphaScreen, 2 h; also: % is scaled to controls: 0 for no effect and ±100 for the full control effect; nearly all actives have a fitted effect of over 75% in size
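Chemiluminescent proximity detection of H3K9 monomethylation, read after 10 min bead incubation in the dark. Reaction: 20 nM G9a, 500 nM biotin-H3K9 peptide, 20 uM SAM cofactor, 2 h, room temperature, following 15 min enzyme-compound preincubation.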
The depositor's hits bear a star; ? = inconclusive; / = no result shown; [ ] = remark or other dose. A selection: hits, their analogues and other compounds. The true share with any hit is near 12%. Calls follow the shape of the dose curve; as a rule, active = well fitted curve in the direction sought with a large enough effect; inconclusive = small, poorly fitted or top-dose-only effect, or another doubt; inactive = no such curve, though single readings can be large; an effect the other way counts as inactive or inconclusive. Potency is read from the fitted curve at half-maximal effect.

SMILES	JMJD2A Tudor inh	HP1b chromo inh	BAZ2B inh	Sfp PPTase inh	TDP1 inh	G9a block
O=C1c2ccc([N+](=O)[O-])cc2S(=O)(=O)N1Cc1ccccc1	?	?	?	-7%	/	11µM*
CC(NC(=O)Cc1ccc(NC(=O)N2CCSc3ncccc32)cc1)c1ccccc1 (stereo unspecified)	-6%	36%	-13%	/	6%	?
Cc1ccc(Nc2c(-c3ccccn3)nc3ccc(C)cn23)cc1	45µM*	8%	/	-6%	12%	?
CCc1noc(C)c1C(=O)OCC(=O)Nc1ncc(Cl)cc1Cl	-1%	31%	-5%	-2%	-7%	/
Cc1c(O)ccc(-c2n[nH]c(C(=O)O)c2-c2nc3ccccc3s2)c1O	-7%	24%	?	2%	2%	45µM*
CCc1ccc(-c2nc(CS(=O)CC(=O)NCc3ccccc3)c(C)o2)cc1 (stereo unspecified)	-12%	23%	-15%	-5%	3%	28µM*
CCn1c(Cc2ccccc2)nnc1SC(C)C(=O)NC1CC1 (stereo unspecified)	-1%	33%	-2%	/	11%	-1%[0.501 µM]
O=C(CSc1nnc(-c2cccs2)n1CC1CCCO1)N1CCCC1 (stereo unspecified)	-8%	14%	0%	11%	6%	27%
Cc1ccc(C)c(N2CCN(C(=O)C3CCN(C(=O)c4cc5sccc5n4C)CC3)CC2)c1	?	-18%	25µM*	/	4%	?
O=C(COC(=O)c1ccc(S(=O)(=O)NCc2ccco2)cc1)NC1CCCCCC1	?	3%	?	56µM*	?	?
Cc1ccc(Cl)cc1Nc1nc(-c2sc(NC(=O)c3ccccc3)nc2C)cs1	/	/	?	-21%	13%	/
O=C(CN1CCN(C(=O)CNC(=O)c2ccc(N3CCCC3=O)cc2)CC1)Nc1ccccc1Cl	-6%	24%	-13%	/	1%	-16%[12.7 µM]
O=C(CCN1C(=O)S/C(=C\c2ccccc2)C1=O)NCCCn1ccnc1	-22%	36%	-26%	14%	3%	-23%[59 µM]
COc1ccc(C)cc1NC(=O)CNC(=O)[C@@H]1Cc2ccccc2CN1	-12%	29%	-6%[57.1 µM]	-3%	5%	45µM*
COc1ccccc1C1/C(=C(\O)c2ccc3c(c2)OCCO3)C(=O)C(=O)N1CCCN(C)C (stereo unspecified)	/	/	0%	5%	0%	10%[59 µM]
O=S(=O)(Nc1cc(S(=O)(=O)N2CCOCC2)ccc1NCC1CCCO1)c1ccccc1F (stereo unspecified)	-13%	32%	-9%	/	2%	?
O=C(NCCCCc1ccccc1)C12CN(Cc3ccccc3)CC1C(c1ccc([N+](=O)[O-])cc1)=NO2 (stereo unspecified)	?	14%	15%	28µM*	12%	?
CCCC(C)C(=O)Nc1nc(C)c(-c2csc(Nc3ccccc3OC)n2)s1 (stereo unspecified)	?	-17%	?	?	8%	7.9µM*
COC(=O)C1=C(C)N(C)C(=O)NC1c1cc(Cl)c(O)c(OC)c1 (stereo unspecified)	-13%	17%	1%	14%	4%	-86%
CC(=O)NCCc1nc2cc(NC(=O)COc3cccc(C)c3)ccc2n1C	-2%	21%	-10%	6%	4%[0.0935 µM]	8%
COc1ccc(N2CCN(C(=O)COC(=O)c3oc4ccc(OC)cc4c3C)CC2)cc1	-22%	-1%	-12%	/	/	27%[2.33 µM]
CCn1c(C)nc2cc(C(=O)NNS(=O)(=O)c3ccc(C)c(C)c3)ccc21	-24%	13%	-7%	3%	3%	-28%[59 µM]
C=CCn1c(SCc2csc(-c3ccc(Cl)cc3)n2)nnc1-c1ccccc1OC	-21%	27%	10%	-15%	3%	71µM*
O=C(NC(=S)Nc1ccc(CN2CCOCC2)cc1)c1ccc2c(c1)OCCO2	?	?	?	?	5%	45µM*
Cc1ccc(CNC(C)c2ccccc2)s1 (stereo unspecified)	-5%	19%	0%	/	6%	-4%[59 µM]
SMILES	JMJD2A Tudor inh	HP1b chromo inh	BAZ2B inh	Sfp PPTase inh	TDP1 inh	G9a block
COCCNC(=O)CSc1nc(-c2ccc(C)cc2)nc2c1c(=O)n(C)c(=O)n2C	-5%	16%[57 µM]	-1%	/	8%	12%[59 µM]
C1=CCC(CN2CCN(C3CCCCCC3)CC2)CC1 (stereo unspecified)	1µM*	?	45µM*	?	/	7.9µM*
COc1ccccc1N1CCN(CC(=O)Nc2ccccc2C(=O)NC(C)c2ccccc2)CC1 (stereo unspecified)	?	-15%	-8%	/	0%	?
Cc1ccccc1NC(=O)COC(=O)CCc1nc2ccccc2c(=O)[nH]1	-10%	49%	-3%	14%	3%	45µM*
COc1ccc(C(=O)Nc2ccc(S(=O)(=O)N3CCc4ccccc43)cc2)cc1	-24%	14%	/	/	/	/
Cc1ccc(C)c(NC(=O)C2C3C=CC(O3)C2C(=O)O)c1 (stereo unspecified)	-22%	35%	-12%	-4%	4%	45µM*
COc1ccc(C2=CC(=O)C[C@H](c3ccc(OC)cc3)C2)cc1	-9%	57%	5%	/	-1%	10%[2.33 µM]
O=[N+]([O-])c1cc(Cl)cc(/C=N/n2cnnc2)c1O	-20%	-4%	/	23%	-3%	-11%
CN(C)CCCN(C(=O)c1cc2cc([N+](=O)[O-])ccc2s1)c1nc2cc3c(cc2s1)OCCO3	?	-33%	?	/	13%	20µM*
CCCOc1ccccc1/C=C1\SC(N2CCCCC2)=NC1=O	-23%	23%	6%	-12%	/	-10%[0.501 µM]
CCc1cccc(C)c1NC(=O)Cn1nc(C)n2cccc2c1=O	-10%	65%	-16%	12%	2%	-9%
Clc1cccc(Cl)c1/C=C/c1nc2ccccc2[nH]1	8%	53%	0%	3%	5%	0%
O=C(NNc1ccccc1)C(=O)NNS(=O)(=O)c1ccc([N+](=O)[O-])cc1	3.2µM*	11%	-27%	14%	3%	6.3µM*
CCc1ccc(C(=O)Cn2ccsc2=N)cc1	-23%	5%	?	9%	/	50µM*
CCCCOCCCNCc1cccn1CCN1CCOCC1	7.9µM*	-24%	-36%	2%	/	?
CC(C)C[C@H](NC(=O)c1nc[nH]c1C(=O)N[C@@H](CC(C)C)C(=O)OC(C)(C)C)C(=O)OCc1ccccc1	-22%	37%	-5%	34%	/	3%
COc1ccc(-c2nc(CS(=O)CC(=O)NCc3ccc(Cl)cc3)c(C)o2)cc1 (stereo unspecified)	-26%	6%	-29%	10%	3%	40µM*
Cc1c2cnn(CC(=O)NCCc3ccccc3)c(=O)c2c(C)n1Cc1ccccc1Cl	-18%	12%	2%	/	8%	-1%[59 µM]
COc1ccc(CN(CC2CCCO2)S(=O)(=O)c2ccc(C(=O)O)cc2)cc1OC (stereo unspecified)	-7%	45%	-6%	1%	4%	56µM*
